Assay outcomes from PubChem.
Compounds with a hit are over-represented: about 17% of the library has one in this group of screens.
TGFb SMAD3 inh = inhibitors of TGF-b signaling. HepG2 CAGA-GFP TGF-b/SMAD3 reporter, GFP fluorescence, 18 h; TGF-beta stimulated, 500 pg/mL final. Potency, µM (titrated, usually from 46.1 µM), inactives show at the highest dose activity, negative = inhibition, most hits filed as inhibitors. actives 1.2% (n = 410,000); also: % is scaled to controls: 0 for no effect and ±100 for the full control effect; nearly all actives have a fitted effect of over 65% in size
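HEPG2 CAGA-GFP reporter cells (1000/well, DMEM with 1% FBS) received compounds, then recombinant TGF-beta at 500 pg/mL final for 18 hours at 37 degrees C. Per-cell GFP summed per well was normalised to unstimulated and stimulated DMSO controls before curve fitting.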
ATXN2 expr inh = inhibitors of ATXN2 expression. HEK-293 ATXN2-luciferase reporter, luminescence, 24 h. Potency, µM (doses to about 57 µM), for inactives: top-dose activity change, negative = inhibition, usual class: inhibitors. actives 0.72% (n = 360,000). AID 1745845; also: % is scaled to controls: 0 for no effect and ±100 for the full control effect; nearly all actives have a fitted effect of over 55% in size
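ATXN2-luciferase reporter cells (luciferase flanked by upstream and downstream ATXN2 gene portions) were treated 24 h at 37 °C with compounds at up to 57 uM. SteadyGlo luminescence gave expression; GF-AFC fluorescence gave viability.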
ATXN viability = reduces viability in counter-screen for ATXN expression inhibitors; S2 cells (HEK-293 line with an ATXN2-luciferase reporter) viability, CellTiter-Fluor protease fluorescence, 24 h; Potency, µM (top dose mostly 56.7 µM), most hits filed as cytotoxic; actives 0.49% (n = 400,000); also: nearly all actives have a fitted effect of over 40% in size
DT40 TDP1 no CPT = qHTS for Inhibitors of human tyrosyl-DNA phosphodiesterase 1 (TDP1): qHTS in cells in absence of CPT; Potency, µM (highest dose often 46.2 µM), without a hit: at the top dose activity change, negative = growth inhibition, actives largely listed as inhibitors; DT40 Tdp1-/- hTDP1 cells, no CPT, ATP luminescence, 48 h; actives 15% (n = 420,000); also: % is scaled to controls: 0 for no effect and ±100 for the full control effect; nearly all actives have a fitted effect of over 55% in size
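A cellular qHTS used chicken DT40 cells lacking endogenous Tdp1 but carrying stably transfected human TDP1. Compounds were applied without camptothecin, and cell growth kinetics were judged by ATP-dependent luminescence after ≥48 hr.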
HepG2 tox = counter-screen for TGF-b inhibitors: cytotoxicity in HepG2 cells | HepG2 CAGA-GFP viability, ATP luminescence, 18 h | Potency, µM (doses to about 46.1 µM), for the others: top-dose activity change, negative = cytotoxicity, actives largely listed as cytotoxic | actives 0.76% (n = 410,000) | AID 588856
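CellTiter-Glo luminescence gave cytotoxicity after 18 hours at 37 degrees C. The cells were HepG2 CAGA-GFP in 1% FBS DMEM, stimulated with 500 pg/mL TGF-beta after compound addition. %Activity was normalised to no-cell wells (complete cell-killing) and DMSO (no toxicity), and curves were fitted and classified.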
DT40 TDP1 CPT = DT40-hTDP1 cell growth loss with CPT. chicken DT40 Tdp1-/-;hTDP1 cells + 20 nM CPT, ATP luminescence, 48 h. Potency, µM (doses to about 46.2 µM), without a hit: at the top dose activity change, negative = growth inhibition, most hits filed as inhibitors. actives 12% (n = 420,000). AID 686979; also: % is scaled to controls: 0 for no effect and ±100 for the full control effect; nearly all actives have a fitted effect of over 55% in size
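Chicken DT40 Tdp1-/- cells stably complemented with human TDP1 were seeded at 400 cells/well in medium containing 20 nM camptothecin, exposed to pin-transferred compounds, and grown at 37 °C for at least 48 hr. Viability was read as ATP luminescence.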
Starred values were filed as active, the others as inactive; i = inactive; ? = inconclusive; · = no result given; [ ] = dose if it differs, or a comment. Calls follow the shape of the dose curve; as a rule, active = well fitted curve in the direction sought with a large enough effect; inconclusive = small, poorly fitted or top-dose-only effect, or another doubt; inactive = no such curve, though single readings can be large; an effect the other way counts as inactive or inconclusive. Potency is read from the fitted curve at half-maximal effect.

SMILES	TGFb SMAD3 inh	ATXN2 expr inh	ATXN viability	DT40 TDP1 no CPT	HepG2 tox	DT40 TDP1 CPT
O=C(CN1CCN(S(=O)(=O)c2ccc(F)c(Cl)c2)CC1)N1CCc2ccccc2C1	?	7.5%	?	16.4µM*	-7.1%	?
Cc1ccc(NC(=O)Cn2nc(C(=O)O)c3ccccc3c2=O)cc1S(=O)(=O)N1CCCCCC1	?	-8.1%	i	?	0.0%	?
Cn1cc(C2=C(c3cn(CCCSC(=N)N)c4ccccc34)C(=O)NC2=O)c2ccccc21	0.708µM*	·	·	0.708µM*	2µM*	0.631µM*
O=C(C[C@H]1C/C=C\C[C@@H](Cc2ccc(F)cc2)C(=O)OC[C@H]2CCCN2C1=O)N[C@H](CO)Cc1ccccc1	-5.9%	1.2%	i	?	-1.3%	?
CCOC(=O)c1cc(-c2ccc(F)cc2)n(CCC(=O)NCc2ccc(C)cc2)c1C	-8.3%	·	·	20.6µM*	-36.8%	?
Cc1cc2nc(-c3cccc(NC(=O)c4cccc5ccccc45)c3)oc2cc1C	-12.7%	·	·	-15.9%	-27.8%	-16.7%
Oc1c(Br)cc(Br)cc1/C=N/Nc1ccc(Cl)nn1	-5.1%	2.82µM*	?	2.91µM*	-17.8%	?
CC(C)N(C(=O)[C@H]1CC(CC(=O)NCC23CC4CC(CC(C4)C2)C3)C(=O)N2CCc3c([nH]c4ccccc34)[C@]12C)C(C)C (some centres undefined)	0.2%	?	?	23.1µM*	-5.2%	13µM*
COCCN1C[C@@H](CO)O[C@@H](n2cnc3c(NCCN(C)C)ncnc32)C1	-4.0%	17.7%	i	?	-40.1%	14.7%
O=C(CSc1nc2cc(C(F)(F)F)ccc2n1Cc1ccccc1)NC1CCS(=O)(=O)C1 (centres undefined)	?	0.4%	i	?	7.8%	-2.0%
C[C@H]1CN(CCc2ccccc2)C(=O)[C@@H]1CC(=O)NCc1ccccc1	7.8%	21.3%	i	?	-1.6%	?
CCOc1ccc(N(C(=O)/C=C/C(=O)Nc2cc(C)on2)C(C(=O)NC2CCCC2)c2ccccc2C)cc1 (centres undefined)	18.5%	-8.9%	?	16.4µM*	-4.5%	16.4µM*
Cc1cc(C)nc(N2CCCC(C(=O)NCCC3=CCCCC3)C2)n1 (centres undefined)	-1.9%	-2.4%	i	-13.9%	35.0%	0.8%
OCCOCCNc1ncnc2nc[nH]c12	-0.5%	-0.8%	i	-5.8%	-16.9%	-1.9%
COC(=O)c1ccc(NC(=O)CSc2nccn2CCc2ccccc2)cc1	-0.1%	57.9%	i	18.4µM*	-8.4%	?
C/C(=N\NC(=S)Nc1ccc(F)cc1)c1ccc2c(c1)OCCO2	-29.5%	15.7%	i	0.92µM*	-74.9%	0.92µM*
CC(=O)/C(=N\Nc1cccc(Cl)c1)Sc1nnc(-c2ccccc2)n1-c1ccccc1	?	-9.1%	i	-24.4%	-13.5%	-17.3%
COC(=O)c1ccc(NC(=O)CN2C(=O)CCc3cc(S(=O)(=O)N4CCCCC4)ccc32)cc1	?	2.9%	i	-26.0%	-33.3%	-23.2%
CC1(C)CC(C(CC(=O)Nc2nccs2)c2ccccc2)CCO1 (centres undefined)	-5.8%	·	i	18.4µM*	5.5%	?
O=C(NCCCN1CCOCC1)c1cn(-c2ccccc2)nc1-c1ccc(Br)cc1	0.0%	?	i	16.4µM*	-29.5%	?
O=C(CSc1nc2c(c(=O)[nH]1)CN(Cc1ccc3c(c1)OCO3)CC2)Nc1ccccc1Cl	0.8%	-3.2%	?	?	-9.5%	-11.0%
NC1CCc2ccc([N+](=O)[O-])cc21 (centres undefined)	-3.1%	·	·	?	-7.2%	-4.4%
COc1ccc(N2CCN(C(=O)C(=O)c3c(C)[nH]c4ccccc34)CC2)cc1	29.7%	·	i	?	46.9%	-18.0%
